# According to PubChem BioAssay AID720716 (Broad Institute, 2013):
# Unmarked numbers belong to inactive results.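 How the source made its calls: active means compounds whose fitted half-maximal concentration is at most twice the top tested dose; inconclusive means flat curve with 30 to 70% signal loss, or poor fit; inactive means flat, opposite-direction or too weak compounds.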
# Test: EF1alpha-driven Renilla reporter with control 3'UTR suppression – Clone20-Shn3RL cells, dual-Glo, dry powder, counter-screen for Shn3 3'UTR targeting project, dose response (AID 720716)
# Settings: Renilla luciferase control reporter, 24 h; series mostly up to 35 µM; activity change, negative = inhibition: at the top concentration
row,SMILES,"activity change, negative = inhibition"
1,COc1ccccc1N1CCN(c2ncc(C(=O)N3CCN(c4cccc(Cl)c4)CC3)c3ccccc23)CC1,20%
2,COc1ccc(Nc2nc(N3CCCCC3)c3ccccc3n2)cc1,0%
3,COc1ccc(NC(=O)c2nc(S(=O)(=O)Cc3cccc(C)c3)ncc2Cl)c(OC)c1,0%
4,CC(=O)N1CCN(C(=O)CCc2cc(C(C)(C)C)c(O)c(C(C)(C)C)c2)CC1,0%
5,COc1cc(CN2CCc3ccccc3C2)ccc1O,-29.2%
6,COc1ccc(NS(=O)(=O)c2ccc(C(=O)N3CCCCCC3)cc2)cc1,-26.7%
7,CCCc1nnc(NC(=O)c2nc(S(=O)(=O)Cc3ccc(C)cc3)ncc2Cl)s1,-25%
8,COc1ccc2c(c1)c(CC(=O)Nc1cc(C)ccc1C)c(C)n2C(=O)c1ccc(Cl)cc1,16.7%
9,O=C1CSc2ccc(C(=O)Nc3cccc(S(=O)(=O)Nc4ccc(Br)cc4)c3)cc2N1,0%
10,CN(C(=O)COc1ccccc1C(=O)NCCOc1ccccc1)c1ccccc1,-12.5%
11,CN(CC(=O)Nc1cccc(S(=O)(=O)N2CCOCC2)c1)CC(=O)Nc1ccc(Cl)c(C(F)(F)F)c1,0%
12,CN(C)c1nc(-c2ccccn2)nnc1-c1ccccc1,20%
13,CCOC(=O)C1(Cc2ccc(Cl)cc2)CCN(C(C)Cc2ccc(O)c(OC)c2)CC1 (stereo unspecified),-20%
14,COc1cc2ncnc(N[C@H](C)c3ccccc3)c2cc1OC,-22.5%
15,Cc1ccc2cc(CN(CC3CCCO3)C(=O)NC3CCCCC3)c(=O)[nH]c2c1C (stereo unspecified),0%
16,Nc1nonc1C(=O)NCCNCc1cc(Br)ccc1OCc1ccc(F)cc1,-22.5%
